In ChEMBL document CHEMBL3433997, “St. Jude Leishmania screening dataset” (2016) one finds inhibition data, which are given here for 35 molecules.

Holding throughout (format): functional
For assay [1], the target named is Solute carrier family 2, facilitated glucose transporter member 1 (Homo sapiens) (UniProt P11166). The assay is described as follows: ST_JUDE_LEISH: Cytotoxicity at 2uM final concentration against transgenic Leishmania Mexicana promastigotes LmGLUT1 that are glucose transport deficient and complemented with the human glucose transporter GLUT1. Activity is measured by DNA content using SYBR green in vitro.
Chain of Solute carrier family 2, facilitated glucose transporter member 1 (Homo sapiens) (P11166 whole entry): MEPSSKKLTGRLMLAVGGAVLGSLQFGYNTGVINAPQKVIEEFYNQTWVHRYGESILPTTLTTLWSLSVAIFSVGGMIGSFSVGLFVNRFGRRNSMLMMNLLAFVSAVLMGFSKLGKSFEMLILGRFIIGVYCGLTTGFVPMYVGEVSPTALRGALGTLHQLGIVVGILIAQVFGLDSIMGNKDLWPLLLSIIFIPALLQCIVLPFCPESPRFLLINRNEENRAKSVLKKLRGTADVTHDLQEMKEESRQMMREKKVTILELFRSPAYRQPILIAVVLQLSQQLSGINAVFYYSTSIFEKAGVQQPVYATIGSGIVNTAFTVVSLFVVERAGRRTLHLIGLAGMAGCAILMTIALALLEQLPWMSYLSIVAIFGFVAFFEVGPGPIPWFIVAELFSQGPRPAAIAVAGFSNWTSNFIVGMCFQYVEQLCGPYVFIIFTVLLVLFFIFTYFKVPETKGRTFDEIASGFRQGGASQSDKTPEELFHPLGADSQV

In assay [2] the target is Hexose transporter 1 (Plasmodium falciparum) (UniProt O97467). As to the kind of experiment: ST_JUDE_LEISH: Cytotoxicity at 2uM final concentration against transgenic Leishmania Mexicana promastigotes LmPfHT that are glucose transport deficient and complemented with the Plasmodium falciparum hexose transporter. Activity is measured by DNA content using SYBR green in vitro.

The target in assay [3] is Glucose transporter (Leishmania mexicana) (UniProt O61059). As to the kind of experiment: ST_JUDE_LEISH: Cytotoxicity at 2uM final concentration against transgenic Leishmania Mexicana promastigotes LmGT2 that are glucose transport deficient and complemented with the L. Mexicana glucose transporter 2. Activity is measured by DNA content using SYBR green in vitro.

As for `c1ccc(C(c2ccccc2)N2CCN(C(c3cccnc3)c3nnnn3C3CCCC3)CC2)cc1` (stereo not given), the results for the inhibition in assay [1], in assay [2] and in assay [3] were 4.64%, -0.82% and -1.23%, respectively.
Regarding `N#Cc1cc(C(=O)c2cc(Cl)ccc2O)cn(-c2cc(Cl)cc(Cl)c2)c1=O`, the inhibition in assay [1] worked out at 2.16%; in assay [2] it was 3.14%; in assay [3] it was 2%.
On to `COc1ccc(C2=C(Nc3ccc4oc5ccccc5c4c3)c3ccccc3C2=O)cc1`, for which the inhibition in assay [1] was 0.72%; in assay [2], -0.17%; in assay [3], 0.33%.
As for `C=CCn1cc(C2CCN(CCCCNC(=O)c3sc(-c4ccc(C(F)(F)F)cc4)nc3CO)CC2)c2cc(OC)ccc21`, the results for the inhibition in assay [1], in assay [2] and in assay [3] were 1.93%, 3.91% and 4.35%, respectively.
Take `Cc1cc(Nc2ccc(C)c(Cl)c2)n2ncnc2n1`: the inhibition was -2.06% in assay [1], -1.7% in assay [2] and -4.9% in assay [3].
As to `CC(C)CC(C)NC(=O)C1Cc2c([nH]c3ccc(F)cc23)C2(CCN(Cc3ccccc3)CC2)N1` (stereo not given), the inhibition in assay [1] turned out to be 7.56%; in assay [2] it was 12.3%; in assay [3] it was 7.75%.
As to `Cc1ccc(C(=O)Nc2ccc(F)c(F)c2F)cc1S(=O)(=O)N1CCCCC1`, the inhibition in assay [1] was determined as 4.08%; in assay [2], 3.47%; in assay [3], 0.7%.
As for `COC(=O)c1cccc(CNCc2cccc(-c3ccc(-c4nc5cccc(C)c5[nH]4)s3)c2)c1`, the inhibition in assay [1] came out at 1.43%; in assay [2], 0.6%; in assay [3], 0.69%.
The corresponding values for `CC=CC(=O)N1CCN(c2nccc(-c3ccc(C(C)(C)C)cc3)n2)CC1` are 8.6%, 9.97% and 7.85%.
As to `CCOc1ccc(C=CC(=O)Nc2ccc3nc(N4CCN(C)CC4)cc(C)c3c2)cc1OC`, the inhibition came to 3% in assay [1], 3.77% in assay [2] and 1.18% in assay [3].
`CCc1c(C(=O)NC2CCC(N3CCC(c4ccccc4OC)CC3)CC2)[nH]c2ccc(Br)cc12` (stereo not given): the inhibition was 0.33% in assay [1], -0.12% in assay [2] and -0.91% in assay [3].
For the molecule `Cc1cccc2nc(-c3ccc(-c4cccc(NC(=O)Nc5ccc(Cl)c(Cl)c5)c4)s3)[nH]c12`, the inhibition in assay [1] was 0.85%; in assay [2] it was -0.11%; in assay [3] it was 0.38%.
The corresponding values for `CN1CCC(c2c[nH]c3ccc(NC(=O)Nc4ccc(-c5ccncc5)c(Cl)c4Cl)cc23)CC1` are -2.47%, 0.63% and 4.75%.
For `COc1ccc(Cn2c(=O)[nH]c3cc(C(=O)NC4CCN(Cc5ccccc5)CC4)ccc3c2=O)cc1` the same measures were 2.2%, 0.63% and 2.59%.
The corresponding values for `CS(=O)(=O)CCNCc1cccc(-c2cc3c(Nc4ccc(OCc5cccc(F)c5)c(Cl)c4)ncnc3s2)c1` are -0.25%, -0.11% and -2.47%.
Consider `COc1cc(Cc2cnc(N)nc2N)cc(OC)c1OCCNC(=O)[C@@H](N)CCC(=O)O`, for which the inhibition was -0.69% in assay [1], 0% in assay [2] and 0.12% in assay [3].
On to `COc1cccc(-c2cccc(NC(=O)C3CCN(Cc4ccc(O)cc4)CC3)c2)c1`, for which the inhibition was 0.86% in assay [1], 0.59% in assay [2] and -5.2% in assay [3].
Regarding `CCc1cccc(-c2cc(N)n(C)c3nc(N)nc(=O)c2-3)c1`, the inhibition in assay [1] is -0.01%; in assay [2], 0.41%; in assay [3], -1.13%.
The corresponding values for `CC(=O)N(Cc1nc(-c2cc(Cl)c(Cl)s2)cs1)c1c(C)cccc1C` are 4.94%, 4.38% and 5.58%.
Take `CN(C)c1ccc(-c2csc(C(=O)NC3CCN(Cc4ccc(C(C)(C)C)cc4)C3)c2)cc1` (stereo not given): the inhibition was 5.6% in assay [1], 5.58% in assay [2] and 5.56% in assay [3].
The corresponding values for `Cc1c(C(=O)N2CCCC(C(F)(F)F)C2)sc2cccc(F)c12` (stereo not given) are 8.1%, 6.02% and 5.83%.
As to `Cc1ncsc1CCN1C(=O)CC2(C1=O)C(=O)N(Cc1ccccc1)c1ccc(Cl)cc12` (stereo not given), the inhibition in assay [1] is 1.9%; in assay [2], 2.58%; in assay [3] it was -1.17%.
Turning to `O=C(c1cccc(-c2cccc(-c3nc4cc(C(F)(F)F)ccc4[nH]3)c2)c1)N1CCCCC1CN1CCC(O)C1` (stereo not given), the inhibition was -0.81% in assay [1], -0.87% in assay [2] and -1.32% in assay [3].
`CCn1c(-c2nonc2N)nc2cnc(Oc3cccc(NC(=O)c4ccc(OCCCN5CCCCC5)cc4)c3)cc21`: the inhibition in assay [1] turned out to be 16.4%; in assay [2] it was 25.8%; in assay [3], 6.29%.
Take `CNC(=O)c1cnc(Nc2ccc(N3CCN(C)CC3)cc2)nc1Nc1cccc(OC(C)C)c1`: the values for the inhibition in assay [1], in assay [2] and in assay [3] were 3.75%, 1.38% and -7.72%, respectively.
Turning to `c1ccc2c(NCCOCCNc3c4ccccc4nc4ccccc34)c3ccccc3nc2c1`, the inhibition in assay [1] was 1.61%; in assay [2], 2.67%; in assay [3] it was 3.48%.
As for `CN1CCN(c2ccnc3cc4c(cc23)N(Cc2ccccc2)CC4)CC1`, the inhibition in assay [1] is -1.34%; in assay [2], -0.13%; in assay [3], 0.13%.
Turning to `Cc1noc(C)c1-c1cccc(CNCc2ccc(-c3ccc(-c4nc5cc(F)ccc5[nH]4)cc3)cc2)c1`, the inhibition worked out at 8.14% in assay [1], 6.89% in assay [2] and 3.46% in assay [3].
Regarding `O=C1Nc2cccc3c2C1(CCCCN1CCC(c2c(-c4ccccc4)[nH]c4ccccc24)CC1)CCC3` (stereo not given), the inhibition was 3.04% in assay [1], 2.74% in assay [2] and -0.14% in assay [3].
As to `N#Cc1ccc(/C=C/C(=O)NCCCCCN2CCN(C(=O)Nc3ccc(Cl)c(C(F)(F)F)c3)CC2)cc1`, the inhibition in assay [1] was 5.8%; in assay [2], 4.08%; in assay [3], 1.97%.
With `CC=CCON1C(=N)NC(=N)NC1(C)C`, the inhibition amounted to 1.93% in assay [1], 1.47% in assay [2] and 1.8% in assay [3].
For `COc1cccc(C2CCN(CCN3CCC(NC(=O)c4ccc(-c5ccc(Cl)cc5)cc4)CC3)CC2)c1` the same measures were -0.82%, 0.69% and 1.81%.
For `Cc1cc(C2CCN(CCCCNC(=O)c3ccc(NC(=O)c4ccc(Cl)cc4)cc3)CC2)c(C)cc1OCc1nccn1C` the same measures were 0.5%, 0.08% and 0.69%.
Regarding `CC(C)(CNC(=O)[C@@H]1CCCN(CCOc2ccc(Cl)cc2)C1)c1nc(-c2ccc(Cl)c(O)c2)c(-c2ccncc2)[nH]1`, the inhibition is -1.34% in assay [1], 2.16% in assay [2] and 0.11% in assay [3].
Consider `O=S(=O)(NCCN1CCCC1)c1ccc(-c2ccc(CNC3Cc4ccccc4C3)cc2)cc1F`, for which the inhibition in assay [1] amounted to 6.55%; in assay [2] it was 13.9%; in assay [3], 5.36%.
